Measured potencies and affinities stand elsewhere. Records with an inconclusive call do not appear. A number with no mark means an inactive call.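 Rule for the calls: active = signal loss from cell killing with fitted potency at or below twice the top valid dose; inconclusive = flat drop of 30 to 70%, or unreliable curve fit; inactive = opposite direction, flat within 30%, or weaker potency.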
assay: A549 cell cytotoxicity, dose response, cytotoxicity control, cherry-picks, 26 µM top dose (AID 1053119); conditions: A549 viability, CellTiter-Glo ATP luminescence, 72 h; series mostly up to 26 µM; activity change, negative = cytotoxicity: at the top concentration;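 note: 0% = neutral control wells and -100% = 10 µM mitoxantrone wells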

SMILES | activity change, negative = cytotoxicity
COc1cccc(-c2ccc3c(c2)[C@H]2[C@H](CCN2S(=O)(=O)c2cccc(OC)c2)[C@H](CO)N3)c1 | -8.97%
O=S(=O)(c1cccc(F)c1)N1CC[C@@H]2[C@H]1c1cc(-c3cccc(F)c3)ccc1N[C@@H]2CO | -7.69%
COCC(=O)Nc1ccc2c(c1)C(=O)N(C)[C@@H]1CC[C@H](CC(=O)NCc3ccccc3Cl)O[C@@H]1CO2 | -3.35%
O=S(=O)(c1ccccc1F)N1CC[C@@H]2[C@@H](CO)Nc3ccc(-c4cccc(F)c4)cc3[C@@H]21 | -9.85%
C[C@H]1CN([C@@H](C)CO)C(=O)c2cc(NC(=O)CCCN(C)C)ccc2O[C@@H]1CN(C)Cc1ccc(-c2ccccc2)cc1 | -0.529%
C[C@@H]1CN([C@@H](C)CO)C(=O)c2cc(-c3ccccc3)cnc2O[C@@H]1CN(C)Cc1ccccc1 | -4.5%
COc1ccc(CCNC(=O)C2CCN(Cc3nc(-c4ccccc4F)oc3C)CC2)cc1OC | 13.1%
N#Cc1ccc(-c2ccc3c(c2)[C@@H]2[C@@H](CCN2S(=O)(=O)c2ccccc2F)[C@H](CO)N3)cc1 | -1.48%
CO[C@H]1CN(C)C(=O)c2cc(NC(=O)Nc3cc(Cl)cc(Cl)c3)ccc2OC[C@H](C)NC[C@@H]1C | 8.32%
O=C(Nc1ccccc1F)N1C[C@@H]2[C@H](c3ccccc31)[C@H](CO)N2C(=O)C1CC1 | -11.8% [at 23.5 µM]
COC(=O)c1c(NC(=O)CN2CCN(c3ccccc3Cl)CC2)sc(C)c1C | -11.6%
COC(=O)C[C@@H]1CC[C@@H]2[C@@H](COc3ccc(NC(=O)Cc4cccs4)cc3C(=O)N2C)O1 | 6.73%
CO[C@@H]1CN(C)C(=O)c2ccc(NC(=O)c3ccc(-c4ccccc4)cc3)cc2OC[C@@H](C)NC[C@@H]1C | -9.52%
COCC(C)n1c(SCc2nc(N)nc(Nc3ccccc3C)n2)nc2ccccc2c1=O (configuration not stated) | 16.3%
Cc1c(NC(=O)c2ccc3nsnc3c2)cccc1[N+](=O)[O-] | -0.314%
C[C@H](CO)N1C[C@H](C)[C@@H](CN(C)C(=O)c2cccc(F)c2)Oc2ncc(-c3ccccc3)cc2C1=O | -7.25%
C[C@@H]1CN([C@H](C)CO)C(=O)c2cc(NC(=O)C3CCCCC3)ccc2O[C@H]1CN(C)Cc1ccc(-c2ccccc2)cc1 | -1.4%
Cc1oc2ccc(O)cc2c1C(=O)c1ccc(Br)cc1 | -18.2%
CCc1ccc(NC(=O)CSc2nnc(-c3ccco3)o2)cc1 | -8.55%

SMILES | activity change, negative = cytotoxicity
CN(C)C(=O)c1ccc(-c2ccc3c(c2)[C@@H]2[C@@H](CCN2C(=O)c2ccc(F)cc2)[C@H](CO)N3C)cc1 | -11.7%
CCCCOc1ccc(C(C)NC(=O)C2CCCN(S(=O)(=O)CCC)C2)cc1 (configuration not stated) | 5.52%
COCC(=O)Nc1ccc2c(c1)C(=O)N(C)[C@@H]1CC[C@@H](CC(=O)NCc3ccccc3Cl)O[C@H]1CO2 | 1.05% [at 23.5 µM]
COCC(=O)Nc1ccc2c(c1)C(=O)N(C)[C@H]1CC[C@H](CC(=O)NCc3ccccc3Cl)O[C@@H]1CO2 | -12% [at 23.5 µM]
O=S(=O)(c1ccccc1F)N1CC[C@H]2[C@H](CO)Nc3ccc(-c4cccc(F)c4)cc3[C@H]21 | -4.39% [at 23.5 µM]
Cc1cccc(N2CCN(S(=O)(=O)c3cn(C)cn3)CC2)c1C | -6.39%
O=C(c1cccnc1)N1C[C@H]2[C@@H](c3ccccc31)[C@@H](CO)N2CC1CCCC1 | -16.2%
CC(NC(=O)CSc1ccc(S(=O)(=O)N2CCOCC2)cn1)c1ccc(Cl)cc1Cl (configuration not stated) | 12.1%
CC(C)(C)[S@@](=O)N1Cc2cc(C(=O)NCc3ccccc3F)nc(-c3cccc(-c4cncnc4)c3)c2[C@H]1CCO | -12.2%
C[C@@H]1CN([C@H](C)CO)C(=O)c2cc(NC(=O)C3CCCCC3)ccc2O[C@@H]1CN(C)Cc1ccc(-c2ccccc2)cc1 | -12.1%
C[C@H]1CN([C@@H](C)CO)C(=O)c2cc(NC(=O)CCCN(C)C)ccc2O[C@H]1CN(C)Cc1ccc(-c2ccccc2)cc1 | 6.67%
CO[C@@H]1CN(C)C(=O)c2cc(NC(=O)Nc3ccc(Cl)c(Cl)c3)ccc2OC[C@H](C)NC[C@H]1C | 2.06%
CC1(C)Cc2c(C#N)c(SCC(=O)c3ccccc3)nc(N3CCOCC3)c2CS1 | 5.56%
C[C@@H]1CN([C@@H](C)CO)C(=O)c2cc(NC(=O)CCCN(C)C)ccc2O[C@@H]1CN(C)Cc1ccc(-c2ccccc2)cc1 | -1.88% [at 23.5 µM]
COc1ccccc1CC(=O)OC(C)C(=O)Nc1ccc(S(=O)(=O)N2CCCCC2)cc1 (configuration not stated) | 24.9%
c1ccc2[nH]c(SCc3cn4cccnc4n3)nc2c1 | 9.45%
COC(=O)C[C@H]1CC[C@H]2[C@@H](COc3ccc(NC(=O)Cc4cccs4)cc3C(=O)N2C)O1 | 4.07%
Cc1cccc(NC(=O)c2ccc(S(=O)(=O)N3CCCCC3)cc2)n1 | -1.35%
